The values below come from PubChem BioAssay (NCI).

Each structure is given as a SMILES string. This is part of a sample that, as a whole, favours compounds with a hit. Of some 79,000 tested, about 15% had one in any assay. Unmarked numbers belong to inactive results. Activity calls are given as the source filed them. Rule as the data show it: active = growth inhibition above about 70%; inactive = the rest. Where a SMILES comes first, the peptide text is derived from it. [ ]: non-standard residue; d: D form. Phe(4-Cl) = N[CH](Cc1ccc(Cl)cc1)C(=O)O; 3Pal = N[CH](Cc1cccnc1)C(=O)O

Test [1] can be described thus: NCI Yeast Anticancer Drug Screen. Data for the rad50 strain (AID 155).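 Also: 0% = growth of vehicle-only cultures of the same strain.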 As to conditions: S. cerevisiae rad50 strain growth inhibition, stronger effect = higher value. In short, it runs like this: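 Readout: growth inhibition relative to vehicle-treated cultures. Compound exposure was carried out in a genetically defined yeast strain deficient in DNA damage repair.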
Test [2] is described as follows: NCI Yeast Anticancer Drug Screen. Data for the mec2-1 strain (AID 157). As to conditions: S. cerevisiae mec2-1 strain, stronger effect = higher value. In a few lines: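 Growth inhibition is read against vehicle-treated controls after compound exposure of the mec2-1 yeast strain, which is defective in DNA damage repair or cell cycle control.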
A short description of test [3]: NCI Yeast Anticancer Drug Screen. Data for the sgs1 mgt1 strain (AID 161).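 Also: 0% = growth of cultures given vehicle only.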 As to conditions: S. cerevisiae sgs1 mgt1 strain, stronger effect = higher value. In a few lines:
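Yeast cells carrying a defined DNA-repair defect were exposed to test compounds. Growth inhibition was measured relative to vehicle-treated controls.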

Test [4] in a line: NCI Yeast Anticancer Drug Screen. Data for the cln2 rad14 strain (AID 165).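 Also: 0% = growth equal to vehicle treated cultures.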 As to conditions: S. cerevisiae cln2 rad14 strain, stronger effect = higher value. In short, it runs like this: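 Growth inhibition, relative to vehicle-treated controls, is the read-out. The test organism is a yeast strain with defined genetic alterations, cln2 rad14.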
Test [5] can be described thus: NCI Yeast Anticancer Drug Screen. Data for the bub3 strain (AID 167). The settings on record: S. cerevisiae bub3 mutant strain, stronger effect = higher value. In short, it runs like this: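 Readout: yeast growth inhibition, expressed relative to vehicle-only wells. The test organism is a mutant strain from a panel with lesions in DNA repair or checkpoint genes.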
Test [6] can be described thus: NCI Yeast Anticancer Drug Screen. Data for the mlh1 rad18 strain (AID 175). The settings on record: S. cerevisiae mlh1 rad18 strain growth inhibition, stronger effect = higher value. In short, it runs like this: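 Cells of a genetically altered yeast strain, deficient in DNA damage repair, were treated with compound. Their growth was then compared with that of vehicle-treated cultures to give inhibition.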

Setting [7] is: at 5.0 µM (retest, dose inferred, filed as 0.5).
[8] abbreviates: at 50.0 µM (retest, dose inferred, filed as 5.0).

In the case of `O=C(NNc1ccccc1)c1cccc([N+](=O)[O-])c1`, the growth inhibition was 23% in test [1] (setting [7]); 98% (active) in test [1] (setting [8]); 98.2% (active) in test [1] (at 50.0 µM); 31% in test [2] (setting [7]); 99% (active) in test [2] (setting [8]); 98.5% (active) in test [2] (at 50.0 µM). For the same compound, the growth inhibition in test [3] (setting [7]) was 39%; in test [3] (setting [8]), 99% (active); in test [3] (at 50.0 µM), 98.8% (active); in test [4] (setting [7]), 28%; in test [4] (setting [8]), 98% (active); in test [4] (at 50.0 µM) it was 93.7% (active). Besides, the growth inhibition in test [5] (setting [7]) was 29%; in test [5] (setting [8]) it was 99% (active); in test [5] (at 50.0 µM), 99.4% (active); in test [6] (setting [7]), 29%; in test [6] (setting [8]) it was 98% (active); in test [6] (at 50.0 µM), 98.8% (active).
On to `c1cnc2ccc3c4cccnc4ccc3c2c1`, for which the growth inhibition in test [1] (setting [7]) is 12%; in test [1] (setting [8]) it was 95% (active); in test [1] (at 50.0 µM), 96.8% (active); in test [2] (setting [7]), 0%; in test [2] (setting [8]), 75% (active); in test [2] (at 50.0 µM), 75% (active). For the same compound, the growth inhibition is 7% in test [3] (setting [7]); 81% (active) in test [3] (setting [8]); 61.3% in test [3] (at 50.0 µM); -17% in test [4] (setting [7]); 67% in test [4] (setting [8]); 59.5% in test [4] (at 50.0 µM). Also, the growth inhibition is 2% in test [5] (setting [7]); 66% in test [5] (setting [8]); 75.8% (active) in test [5] (at 50.0 µM); 1% in test [6] (setting [7]); 89% (active) in test [6] (setting [8]); 80.4% (active) in test [6] (at 50.0 µM).
Consider `O=c1c2c3c(sc2nc2n1N=C(c1ccc(Br)cc1)CS2)CCCC3`, for which the growth inhibition in test [1] (setting [7]) was 1%; in test [1] (setting [8]), -11%; in test [1] (at 50.0 µM), 21.2%; in test [2] (setting [7]), -3%; in test [2] (setting [8]) it was -11%; in test [2] (at 50.0 µM) it was -0.4%. In addition, the growth inhibition in test [3] (setting [7]) is -5%; in test [3] (setting [8]) it was -1%; in test [3] (at 50.0 µM), -22.8%; in test [4] (setting [7]), 17%; in test [4] (setting [8]), 10%; in test [4] (at 50.0 µM), -32.2%. For the same compound, the growth inhibition was 11% in test [5] (setting [7]); -10% in test [5] (setting [8]); -24.5% in test [5] (at 50.0 µM); -10% in test [6] (setting [7]); -6% in test [6] (setting [8]); -25.4% in test [6] (at 50.0 µM).
For the compound `CC(=O)NC(Cc1ccc(Cl)cc1)C(=O)NC(Cc1ccc(Cl)cc1)C(=O)NC(Cc1cccnc1)C(=O)NC(CO)C(=O)NC(Cc1ccc(O)cc1)C(=O)NC(CCCN=C(N)N)C(=O)NC(CC(C)C)C(=O)NC(CCCN=C(N)N)C(=O)N1CCCC1C(=O)NC(C)C(=O)O` (stereo unspecified) (Ac-[Phe(4-Cl)][Phe(4-Cl)][3Pal]SYRLRPA-OH; configuration not given here), the growth inhibition in test [1] (setting [7]) is -20%; in test [1] (setting [8]), -8%; in test [1] (at 50.0 µM), 18.1%; in test [2] (setting [7]), -9%; in test [2] (setting [8]) it was -16%; in test [2] (at 50.0 µM), 17.9%. In addition, the growth inhibition was -14% in test [3] (setting [7]); 0% in test [3] (setting [8]); 5.15% in test [3] (at 50.0 µM); -18% in test [4] (setting [7]); -7% in test [4] (setting [8]); 9.9% in test [4] (at 50.0 µM). The growth inhibition in test [5] (setting [7]) is -4%; in test [5] (setting [8]), 8%; in test [5] (at 50.0 µM) it was 16.7%; in test [6] (setting [7]), 29%; in test [6] (setting [8]), -22%; in test [6] (at 50.0 µM), 53.4%.
As for `Nc1n[nH]c(=O)c2cccnc12`, the growth inhibition in test [1] (setting [7]) was -1%; in test [1] (setting [8]) it was -13%; in test [1] (at 50.0 µM) it was 0.7%; in test [2] (setting [7]), 2%; in test [2] (setting [8]), -12%; in test [2] (at 50.0 µM), -7.95%. Also, the growth inhibition is -1% in test [3] (setting [7]); -13% in test [3] (setting [8]); -10.2% in test [3] (at 50.0 µM); 5% in test [4] (setting [7]); -13% in test [4] (setting [8]); 17% in test [4] (at 50.0 µM). Further, the growth inhibition in test [5] (setting [7]) was 1%; in test [5] (setting [8]), -4%; in test [5] (at 50.0 µM) it was 12.9%; in test [6] (setting [7]), 2%; in test [6] (setting [8]), -14%; in test [6] (at 50.0 µM) it was 3.25%.
As to `O=C(C[n+]1cccc2ccccc21)c1ccc(-c2ccc(C(=O)C[n+]3cccc4ccccc43)cc2)cc1`, the growth inhibition in test [1] (setting [7]) is 3%; in test [1] (setting [8]), 32%; in test [1] (at 50.0 µM), 62.2%; in test [2] (setting [7]) it was 50%; in test [2] (setting [8]), 23%; in test [2] (at 50.0 µM) it was 50%. Besides, the growth inhibition is 2% in test [3] (setting [7]); 36% in test [3] (setting [8]); 46.5% in test [3] (at 50.0 µM); 2% in test [4] (setting [7]); 24% in test [4] (setting [8]); 31.9% in test [4] (at 50.0 µM). The growth inhibition in test [5] (setting [7]) is 1%; in test [5] (setting [8]) it was 44%; in test [5] (at 50.0 µM) it was 45.6%; in test [6] (setting [7]), 4%; in test [6] (setting [8]) it was 53%; in test [6] (at 50.0 µM), 86.3% (active).
As for `Cc1cccc2c(Nc3ccc(NS(C)(=O)=O)cc3)c3ccccc3nc12`, the growth inhibition is 55% in test [1] (setting [7]); 94% (active) in test [1] (setting [8]); 96.5% (active) in test [1] (at 50.0 µM); -1% in test [2] (setting [7]); 41% in test [2] (setting [8]); 47.3% in test [2] (at 50.0 µM). For the same compound, the growth inhibition in test [3] (setting [7]) was 1%; in test [3] (setting [8]), 17%; in test [3] (at 50.0 µM) it was 28.6%; in test [4] (setting [7]), -7%; in test [4] (setting [8]), 19%; in test [4] (at 50.0 µM), -12.7%. The growth inhibition is -2% in test [5] (setting [7]); 2% in test [5] (setting [8]); 24.6% in test [5] (at 50.0 µM); -2% in test [6] (setting [7]); 31% in test [6] (setting [8]); 39.3% in test [6] (at 50.0 µM).
